About 7,900 targets were measured; listed, in parts, are those with a hit and a random draw of the rest. About 0.6% of all pairs of compound and target were hits.
Legend:
Assay in all cases: log2 fold change, soluble protein after heating vs DMSO (PISA); higher = thermal stabilisation; K562 cells, 10 uM, 30 min; active = over 0.2 and 3.5 SD of the protein, either way, in both replicates (recomputed)
saracatinib = compound: CN1CCN(CCOc2cc(OC3CCOCC3)c3c(Nc4c(Cl)ccc5c4OCO5)ncnc3c2)CC1 [saracatinib]
Summary of the method: (§1)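 K562 cells at 2×10^6 cells/mL were treated for 30 min with 10 μM compound, and aliquots were heated for 3 min over 48°C-58°C before pooling. Extraction used PBS with 0.5% NP-40 at 4°C, and soluble protein was the supernatant after 21,000xg for 90 min, measured by TMTpro 16plex LC-MS/MS with channel sums equalised. Thermal stability values, relative to control samples and from duplicates, are log2 fold changes.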

sotrastaurin = compound: CN1CCN(c2nc(C3=C(c4c[nH]c5ccccc45)C(=O)NC3=O)c3ccccc3n2)CC1 [sotrastaurin]
Summary of the method: as §1

alvocidib = compound: CN1CC[C@H](c2c(O)cc(O)c3c(=O)cc(-c4ccccc4Cl)oc23)[C@H](O)C1 [alvocidib]
Summary of the method: as §1

Tubastatin A = compound: CN1CCc2c(c3ccccc3n2Cc2ccc(C(=O)NO)cc2)C1 [Tubastatin A]
Summary of the method: as §1

[1] = compound: CNC(=O)C1=CC=CC=C1NC2=NC(=NC=C2Cl)NC3=C(C=C(C=C3)N4CCOCC4)OC
Summary of the method: as §1

defactinib = compound: CNC(=O)c1ccc(Nc2ncc(C(F)(F)F)c(NCc3nccnc3N(C)S(C)(=O)=O)n2)cc1 [defactinib]
Summary of the method: as §1

rucaparib = compound: CNCc1ccc(-c2[nH]c3cc(F)cc4c3c2CCNC4=O)cc1 [rucaparib]
Summary of the method: as §1

[2] = compound: CNc1nc(-c2ccc3c(N)n[nH]c3c2)cc(N2C[C@@H](C(=O)NC3CCCCC3)CC[C@H]2C)n1
Summary of the method: as §1

encorafenib = compound: COC(=O)N[C@@H](C)CNc1nccc(-c2cn(C(C)C)nc2-c2cc(Cl)cc(NS(C)(=O)=O)c2F)n1 [encorafenib]
Summary of the method: as §1

[3] = compound: COC(=O)[C@H](CCSC)NC(=O)C1=C(C=C(C=C1)NC[C@H](CS)N)C2=CC=CC=C2
Summary of the method: as §1

Measured: log2 fold change

XPO6 (UniProt Q96QU8)
inactive: saracatinib -0.012 | sotrastaurin -0.119 | alvocidib -0.115 | Tubastatin A -0.009 | [1] 0.036 | defactinib -0.104 | rucaparib 0.076 | [2] 0.037 | encorafenib 0.015 | [3] -0.03

TUT4 (UniProt Q5TAX3)
inactive: saracatinib -0.089 | sotrastaurin 0.003 | alvocidib 0.112 | Tubastatin A 0.073 | [1] -0.075 | defactinib -0.095 | rucaparib -0.001 | [2] -0.008 | encorafenib -0.144 | [3] 0.082

WNK1 isoform 7 (UniProt Q9H4A3)
Chain of UniProt Q9H4A3 (Q9H4A3 whole entry, looked up): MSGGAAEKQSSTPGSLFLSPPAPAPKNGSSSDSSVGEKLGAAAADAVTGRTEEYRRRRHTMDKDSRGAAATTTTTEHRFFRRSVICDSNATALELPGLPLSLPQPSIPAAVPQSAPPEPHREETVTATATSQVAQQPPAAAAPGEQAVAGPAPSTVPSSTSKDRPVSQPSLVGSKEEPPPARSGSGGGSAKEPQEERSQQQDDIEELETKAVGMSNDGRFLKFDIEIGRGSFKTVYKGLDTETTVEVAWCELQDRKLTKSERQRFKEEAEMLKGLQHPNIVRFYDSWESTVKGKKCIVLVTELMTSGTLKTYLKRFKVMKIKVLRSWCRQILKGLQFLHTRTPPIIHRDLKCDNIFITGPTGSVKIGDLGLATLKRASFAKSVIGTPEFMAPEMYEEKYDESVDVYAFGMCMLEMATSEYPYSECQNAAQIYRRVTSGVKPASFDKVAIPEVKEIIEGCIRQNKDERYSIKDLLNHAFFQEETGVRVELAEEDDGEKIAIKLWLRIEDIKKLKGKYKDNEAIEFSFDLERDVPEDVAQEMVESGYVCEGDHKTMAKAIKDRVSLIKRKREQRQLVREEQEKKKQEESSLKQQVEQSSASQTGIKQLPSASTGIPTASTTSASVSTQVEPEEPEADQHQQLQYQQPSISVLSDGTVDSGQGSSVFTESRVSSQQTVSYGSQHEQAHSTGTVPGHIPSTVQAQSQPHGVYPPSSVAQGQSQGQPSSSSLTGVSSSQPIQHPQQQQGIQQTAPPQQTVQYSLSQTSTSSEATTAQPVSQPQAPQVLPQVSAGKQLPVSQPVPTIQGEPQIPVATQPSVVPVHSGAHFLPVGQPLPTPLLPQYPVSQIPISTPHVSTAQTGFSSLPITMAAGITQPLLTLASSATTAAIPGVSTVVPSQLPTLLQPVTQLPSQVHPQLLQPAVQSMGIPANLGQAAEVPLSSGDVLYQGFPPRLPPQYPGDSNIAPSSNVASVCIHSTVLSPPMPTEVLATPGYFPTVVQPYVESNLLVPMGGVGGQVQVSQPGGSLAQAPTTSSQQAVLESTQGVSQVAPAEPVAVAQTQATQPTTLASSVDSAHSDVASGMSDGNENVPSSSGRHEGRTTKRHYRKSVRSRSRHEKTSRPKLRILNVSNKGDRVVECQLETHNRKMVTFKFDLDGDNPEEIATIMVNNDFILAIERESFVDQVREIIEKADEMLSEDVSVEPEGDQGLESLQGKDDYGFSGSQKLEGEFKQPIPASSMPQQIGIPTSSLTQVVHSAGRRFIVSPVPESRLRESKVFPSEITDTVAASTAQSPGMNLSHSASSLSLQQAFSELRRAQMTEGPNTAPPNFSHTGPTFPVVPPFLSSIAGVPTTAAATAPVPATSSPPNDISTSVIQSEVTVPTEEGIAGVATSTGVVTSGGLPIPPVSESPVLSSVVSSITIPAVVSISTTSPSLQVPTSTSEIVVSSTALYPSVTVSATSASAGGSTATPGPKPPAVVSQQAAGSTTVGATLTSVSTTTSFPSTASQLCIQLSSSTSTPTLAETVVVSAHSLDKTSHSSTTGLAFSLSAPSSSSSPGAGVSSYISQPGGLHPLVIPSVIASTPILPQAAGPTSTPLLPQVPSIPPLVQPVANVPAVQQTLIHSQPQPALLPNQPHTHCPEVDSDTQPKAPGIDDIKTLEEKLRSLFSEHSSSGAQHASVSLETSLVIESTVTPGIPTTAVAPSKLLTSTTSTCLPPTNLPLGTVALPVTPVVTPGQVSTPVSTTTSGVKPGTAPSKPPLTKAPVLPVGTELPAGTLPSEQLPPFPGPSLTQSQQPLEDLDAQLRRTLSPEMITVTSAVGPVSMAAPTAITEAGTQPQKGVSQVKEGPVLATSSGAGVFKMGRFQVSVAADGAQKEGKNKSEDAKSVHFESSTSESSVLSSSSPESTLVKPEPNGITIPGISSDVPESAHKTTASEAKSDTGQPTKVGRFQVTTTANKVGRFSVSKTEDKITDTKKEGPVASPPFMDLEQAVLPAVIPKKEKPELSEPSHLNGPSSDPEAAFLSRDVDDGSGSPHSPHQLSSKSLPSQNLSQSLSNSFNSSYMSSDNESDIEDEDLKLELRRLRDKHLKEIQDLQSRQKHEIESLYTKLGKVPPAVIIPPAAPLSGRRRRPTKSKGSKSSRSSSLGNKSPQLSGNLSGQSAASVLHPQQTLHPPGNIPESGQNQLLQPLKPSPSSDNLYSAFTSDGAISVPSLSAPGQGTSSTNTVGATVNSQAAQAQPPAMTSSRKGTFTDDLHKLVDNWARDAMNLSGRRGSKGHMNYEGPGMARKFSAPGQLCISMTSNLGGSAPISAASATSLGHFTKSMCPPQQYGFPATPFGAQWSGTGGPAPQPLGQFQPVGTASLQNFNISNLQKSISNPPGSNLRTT
inactive: saracatinib 0.022 | sotrastaurin 0.003 | alvocidib -0.007 | Tubastatin A -0.005 | [1] -0.047 | defactinib 0.003 | rucaparib 0.013 | [2] -0.035 | encorafenib 0.012 | [3] 0.006

VKORC1 (UniProt Q9BQB6)
inactive: saracatinib 0.002 | sotrastaurin -0.086 | alvocidib 0.073 | Tubastatin A -0.052 | [1] 0.105 | defactinib -0.038 | rucaparib -0.059 | [2] 0.026 | encorafenib 0.057 | [3] -0.023

TRAPPC3 (UniProt O43617)
Chain of UniProt O43617 (O43617 whole entry, looked up): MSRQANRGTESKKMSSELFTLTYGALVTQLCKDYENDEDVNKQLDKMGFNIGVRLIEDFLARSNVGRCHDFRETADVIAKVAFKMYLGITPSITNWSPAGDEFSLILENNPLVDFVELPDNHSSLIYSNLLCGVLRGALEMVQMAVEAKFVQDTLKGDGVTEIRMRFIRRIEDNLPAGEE
inactive: saracatinib 0.063 | sotrastaurin 0.001 | alvocidib -0.071 | Tubastatin A -0.026 | [1] 0 | defactinib -0.072 | rucaparib -0.056 | [2] -0.014 | encorafenib 0.015 | [3] 0.013

TTC38 (UniProt Q5R3I4)
active: Tubastatin A 0.578
inactive: saracatinib -0.045 | sotrastaurin 0.086 | alvocidib -0.132 | [1] -0.062 | defactinib -0.262 | rucaparib 0.435 | [2] 0.293 | encorafenib -0.02 | [3] -0.011

TOE1 (UniProt Q96GM8)
inactive: saracatinib 0.025 | sotrastaurin -0.016 | alvocidib 0.221 | Tubastatin A 0.031 | [1] 0.122 | defactinib 0.193 | rucaparib -0.066 | [2] 0.05 | encorafenib 0.017 | [3] 0.05

UGGT1 (UniProt Q9NYU2)
Chain of UniProt Q9NYU2 (Q9NYU2 whole entry, looked up): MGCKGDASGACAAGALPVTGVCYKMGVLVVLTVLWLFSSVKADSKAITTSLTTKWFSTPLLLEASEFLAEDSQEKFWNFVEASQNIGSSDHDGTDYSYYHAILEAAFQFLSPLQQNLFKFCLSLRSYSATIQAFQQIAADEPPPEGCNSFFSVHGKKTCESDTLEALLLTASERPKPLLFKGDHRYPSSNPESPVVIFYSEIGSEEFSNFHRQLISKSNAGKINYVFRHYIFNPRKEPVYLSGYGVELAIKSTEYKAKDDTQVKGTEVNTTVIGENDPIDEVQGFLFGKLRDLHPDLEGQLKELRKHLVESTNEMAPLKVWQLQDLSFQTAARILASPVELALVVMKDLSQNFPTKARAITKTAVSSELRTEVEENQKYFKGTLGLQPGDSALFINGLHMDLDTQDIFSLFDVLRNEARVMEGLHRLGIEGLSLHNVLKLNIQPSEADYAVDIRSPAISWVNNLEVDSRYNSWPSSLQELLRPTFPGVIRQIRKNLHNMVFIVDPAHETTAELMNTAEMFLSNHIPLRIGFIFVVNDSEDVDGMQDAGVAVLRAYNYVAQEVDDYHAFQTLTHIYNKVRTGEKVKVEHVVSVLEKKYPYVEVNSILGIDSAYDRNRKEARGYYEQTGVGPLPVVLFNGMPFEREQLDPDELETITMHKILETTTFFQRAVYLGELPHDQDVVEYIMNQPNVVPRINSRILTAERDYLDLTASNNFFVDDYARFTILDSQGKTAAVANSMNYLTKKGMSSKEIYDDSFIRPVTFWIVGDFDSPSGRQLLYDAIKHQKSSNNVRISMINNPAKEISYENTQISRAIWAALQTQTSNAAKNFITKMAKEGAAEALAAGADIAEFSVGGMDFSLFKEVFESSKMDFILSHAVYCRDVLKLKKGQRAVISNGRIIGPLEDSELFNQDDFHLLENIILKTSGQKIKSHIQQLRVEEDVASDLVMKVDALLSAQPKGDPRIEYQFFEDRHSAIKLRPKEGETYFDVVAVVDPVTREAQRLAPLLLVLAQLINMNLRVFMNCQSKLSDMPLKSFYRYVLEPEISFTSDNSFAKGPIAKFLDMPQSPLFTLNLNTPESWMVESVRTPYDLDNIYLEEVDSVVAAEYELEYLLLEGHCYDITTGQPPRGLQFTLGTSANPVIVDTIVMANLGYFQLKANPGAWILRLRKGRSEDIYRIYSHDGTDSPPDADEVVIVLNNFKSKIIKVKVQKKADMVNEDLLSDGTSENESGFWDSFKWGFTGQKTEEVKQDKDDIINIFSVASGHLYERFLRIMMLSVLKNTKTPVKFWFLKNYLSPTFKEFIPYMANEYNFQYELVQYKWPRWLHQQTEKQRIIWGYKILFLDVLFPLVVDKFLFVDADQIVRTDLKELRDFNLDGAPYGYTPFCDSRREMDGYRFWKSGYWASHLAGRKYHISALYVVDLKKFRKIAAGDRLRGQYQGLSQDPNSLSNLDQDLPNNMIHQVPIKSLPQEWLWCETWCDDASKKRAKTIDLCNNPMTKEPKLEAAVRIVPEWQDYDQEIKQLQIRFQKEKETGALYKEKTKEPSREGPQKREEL
inactive: saracatinib -0.006 | sotrastaurin -0.034 | alvocidib -0.037 | Tubastatin A 0.022 | [1] -0.005 | defactinib 0.019 | rucaparib 0.009 | [2] -0.033 | encorafenib 0.017 | [3] -0.002

TOMM20 (UniProt Q15388)
inactive: saracatinib 0.012 | sotrastaurin -0.005 | alvocidib -0.001 | Tubastatin A -0.031 | [1] -0.028 | defactinib -0.011 | rucaparib -0.009 | [2] -0.034 | encorafenib -0.131 | [3] 0.033

VPS33B (UniProt Q9H267)
Chain of UniProt Q9H267 (Q9H267 whole entry, looked up): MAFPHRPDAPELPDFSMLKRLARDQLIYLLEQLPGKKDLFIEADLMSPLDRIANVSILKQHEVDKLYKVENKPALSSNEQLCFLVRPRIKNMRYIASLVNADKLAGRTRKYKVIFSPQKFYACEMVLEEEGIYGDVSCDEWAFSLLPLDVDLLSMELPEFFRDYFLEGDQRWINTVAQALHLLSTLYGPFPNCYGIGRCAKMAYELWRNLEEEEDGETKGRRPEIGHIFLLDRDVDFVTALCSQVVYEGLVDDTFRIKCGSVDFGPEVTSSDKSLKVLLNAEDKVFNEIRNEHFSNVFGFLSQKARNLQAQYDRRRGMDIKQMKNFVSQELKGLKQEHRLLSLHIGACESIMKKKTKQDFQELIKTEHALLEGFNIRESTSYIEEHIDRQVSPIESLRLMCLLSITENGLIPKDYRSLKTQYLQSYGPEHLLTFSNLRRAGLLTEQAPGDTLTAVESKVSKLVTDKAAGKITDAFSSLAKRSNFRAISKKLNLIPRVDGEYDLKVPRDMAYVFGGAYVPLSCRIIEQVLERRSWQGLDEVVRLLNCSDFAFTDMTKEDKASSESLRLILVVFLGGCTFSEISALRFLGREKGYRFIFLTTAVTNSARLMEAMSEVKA
inactive: saracatinib -0.088 | sotrastaurin -0.117 | alvocidib -0.008 | Tubastatin A 0.039 | [1] -0.071 | defactinib -0.078 | rucaparib 0.196 | [2] 0.052 | encorafenib 0.111 | [3] -0.058

TMEM106B (UniProt Q9NUM4)
Chain of UniProt Q9NUM4 (Q9NUM4 whole entry, looked up): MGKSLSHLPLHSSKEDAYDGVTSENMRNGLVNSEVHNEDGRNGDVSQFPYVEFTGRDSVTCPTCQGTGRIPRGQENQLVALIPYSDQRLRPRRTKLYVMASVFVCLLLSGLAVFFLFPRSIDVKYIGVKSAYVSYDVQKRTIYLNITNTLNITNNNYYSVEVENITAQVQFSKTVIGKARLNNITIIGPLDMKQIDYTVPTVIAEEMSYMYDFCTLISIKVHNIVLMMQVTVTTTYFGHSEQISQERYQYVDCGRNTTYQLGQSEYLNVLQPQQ
inactive: saracatinib 0.123 | sotrastaurin 0.027 | alvocidib 0.02 | Tubastatin A -0.121 | [1] -0.037 | defactinib 0.021 | rucaparib -0.007 | [2] -0.145 | encorafenib -0.037 | [3] -0.059

TUBAL3 (UniProt A6NHL2)
inactive: saracatinib -0.074 | sotrastaurin -0.054 | alvocidib 0.058 | Tubastatin A -0.003 | [1] -0.125 | defactinib -0.069 | [2] 0.067 | encorafenib 0.187 | [3] -0.057
active: rucaparib -0.51

TOMM5 isoform 2 (UniProt Q8N4H5)
Chain of UniProt Q8N4H5 (Q8N4H5 whole entry, looked up): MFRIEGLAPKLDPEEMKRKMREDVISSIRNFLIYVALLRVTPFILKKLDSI
inactive: saracatinib -0.033 | sotrastaurin 0.064 | alvocidib 0.012 | Tubastatin A 0.027 | [1] 0.059 | defactinib 0.01 | rucaparib -0.033 | [2] -0.031 | encorafenib -0.036 | [3] 0.049

TRAPPC6B (UniProt Q86SZ2)
inactive: saracatinib 0.035 | sotrastaurin -0.068 | alvocidib -0.055 | Tubastatin A 0.031 | [1] -0.034 | defactinib -0.046 | rucaparib 0.012 | [2] 0.008 | encorafenib -0.02 | [3] 0.022

TSG101 (UniProt Q99816)
inactive: saracatinib -0.008 | sotrastaurin -0.047 | alvocidib -0.076 | Tubastatin A 0 | [1] 0.011 | defactinib -0.12 | rucaparib -0.006 | [2] -0.044 | encorafenib -0.007 | [3] -0.032

Source: the supplement of paper PMC10849652
